{"source": "PubChem BioAssay (NCATS)", "note": "Inconclusive results are not listed. A number with no mark means an inactive call. Activity calls are given as the source filed them. Calls come from the whole dose curve; as a rule, active = well fitted curve in the direction sought with a large enough effect; inconclusive = small, poorly fitted or top-dose-only effect, or another doubt; inactive = no such curve, though single readings can be large; an effect the other way counts as inactive or inconclusive. Throughout, for Potency: nearly all actives have a fitted effect of over 40% in size. Throughout, for Potency: potency is the fitted concentration of half-maximal effect. Throughout, for activation: % of control where 0% means no effect. Throughout, for activation: nearly all actives have a fitted effect of over 40% in size.", "data": [{"target": "Rap guanine nucleotide exchange factor 3 (Homo sapiens) (UniProt O95398)", "sequence (O95398 whole entry, looked up)": "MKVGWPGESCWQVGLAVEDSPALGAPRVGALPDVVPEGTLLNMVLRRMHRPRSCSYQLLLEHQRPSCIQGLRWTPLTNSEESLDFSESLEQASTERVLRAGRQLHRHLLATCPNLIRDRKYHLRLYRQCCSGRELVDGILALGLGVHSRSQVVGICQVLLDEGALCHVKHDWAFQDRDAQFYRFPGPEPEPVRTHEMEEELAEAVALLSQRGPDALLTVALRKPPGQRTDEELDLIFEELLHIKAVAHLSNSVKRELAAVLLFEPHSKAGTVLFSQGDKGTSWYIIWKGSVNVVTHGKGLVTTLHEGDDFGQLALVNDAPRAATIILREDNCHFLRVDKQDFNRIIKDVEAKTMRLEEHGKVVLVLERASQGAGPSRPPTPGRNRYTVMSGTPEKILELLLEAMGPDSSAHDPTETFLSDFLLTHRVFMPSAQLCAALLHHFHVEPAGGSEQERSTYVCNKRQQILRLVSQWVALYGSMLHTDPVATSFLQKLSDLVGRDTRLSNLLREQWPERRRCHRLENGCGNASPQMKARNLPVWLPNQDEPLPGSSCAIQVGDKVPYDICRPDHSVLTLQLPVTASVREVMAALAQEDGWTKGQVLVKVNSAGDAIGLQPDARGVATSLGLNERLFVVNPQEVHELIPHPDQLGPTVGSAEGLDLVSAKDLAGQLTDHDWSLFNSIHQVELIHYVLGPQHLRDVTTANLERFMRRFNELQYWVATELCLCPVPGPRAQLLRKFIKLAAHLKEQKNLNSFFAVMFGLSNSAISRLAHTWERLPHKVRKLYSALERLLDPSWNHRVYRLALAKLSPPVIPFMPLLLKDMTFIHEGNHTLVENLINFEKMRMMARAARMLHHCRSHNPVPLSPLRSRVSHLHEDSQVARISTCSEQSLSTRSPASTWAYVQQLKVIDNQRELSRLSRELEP", "experiment": "Counterscreen qHTS for antagonist of cAMP-regulated guanine nucleotide exchange factor 3 (EPAC1) (AID 1645888);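 note: fluorescence loss as bound BODIPY-GDP is released from Rap1B; % of control where 0% means no effect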", "conditions": "Rap1B-BODIPY-GDP nucleotide exchange, fluorescence; series mostly up to 154 µM", "method_in_brief": "(§1)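 Rap1B-BODIPY-GDP 250 nM + GDP 50 uM; cpds 7-pt, final 9.74 nM–152 uM (activator mode) or from 7.32 nM upwards (inhibitor mode); RT; FI 480/540 nm at 5 and 30 min, then ± cAMP, reread.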", "values": [{"smiles": "Cc1cc(C)c2nc(N3C(=O)C(O)=C(C(=O)c4ccco4)C3c3ccc(O)cc3)sc2c1", "note": "(configuration not stated)", "Potency": "inactive"}, {"smiles": "CCOC(=O)C(C)Sc1ncnc2c1nnn2-c1ccc(F)cc1", "note": "(configuration not stated)", "activity change, negative = inhibition": "-4.79% [at 30.8 µM]"}, {"smiles": "O=C(Nc1sc2c(c1C(=O)O)CCC2)c1ccccc1F", "Potency": "inactive"}, {"smiles": "COc1ccc(-c2nc(C)ncc2-c2ccc(Cl)cc2)c(O)c1", "Potency": "inactive"}, {"smiles": "O=C(/C=C/c1ccco1)NCC1OCCc2ccccc21", "note": "(configuration not stated)", "Potency": "inactive"}, {"smiles": "CCOc1ccc(-n2c(SCC(=O)Nc3ccc(F)cc3)nc3c([nH]c4ccccc43)c2=O)cc1", "Potency": "inactive"}, {"smiles": "COc1ccc(C(C(=O)NC(C)(C)C)n2c(=O)c(-c3cc4ccccc4[nH]3)nc3ccccc32)cc1", "note": "(configuration not stated)", "Potency": "inactive"}]}, {"target": "Rap guanine nucleotide exchange factor 3 (Homo sapiens) (UniProt O95398)", "experiment": "Counterscreen qHTS for agonist of cAMP-regulated guanine nucleotide exchange factor 3 (EPAC1) (AID 1645889)", "conditions": "EPAC1 Rap1B-BODIPY-GDP exchange, fluorescence; series mostly up to 154 µM", "method_in_brief": "as §1", "values": [{"smiles": "Oc1ccc2ccc3cccc[n+]3c2c1", "Potency": "39.8 µM (active)"}, {"smiles": "O=C1c2cccc3c(O)ccc(c23)C(=O)N1Cc1ccco1", "Potency": "70.8 µM (active)"}, {"smiles": "Nc1ccc2cc3[nH]c4cc(N)ccc4c3nc2c1", "Potency": "63.1 µM (active)"}, {"smiles": "CC1=NOC(=O)/C1=C\\c1ccc(-c2ccc(Br)cc2)o1", "activation": "11.6% [at 30.8 µM]"}, {"smiles": "O=C1c2cccc3c(O)ccc(c23)C(=O)N1Cc1ccccc1", "Potency": "39.8 µM (active)"}, {"smiles": "Nc1ccc(-c2c3ccc(=O)cc-3oc3cc(O)ccc23)cc1C(=O)O", "Potency": "50.1 µM (active)"}, {"smiles": "CC(=O)Nc1ccc(N2C(=O)c3cccc4c(O)ccc(c34)C2=O)cc1", "Potency": "39.8 µM (active)"}, {"smiles": "CCOC(=O)c1cnc2ccc(OC)cc2c1Nc1ccc(N2CCN(C)CC2)cc1", "activation": "12.2% [at 30.8 µM]"}, {"smiles": "CCN1C(=O)c2cccc3c(N)ccc(c23)C1=O", "Potency": "35.5 µM (active)"}, {"smiles": "CCNc1ccc2noc3c2c1C(=O)c1ccccc1-3", "Potency": "22.4 µM (active)"}]}]}
